From PubChem BioAssay AID463115 (University of Pittsburgh Molecular Library Screening Center, 2010) come the findings set out here.

The whole screen tested about 220,000 compounds, of which about 130 (0.059%) were called active. Rule as the data show it: active = inhibition above about 25%; inactive = the rest. The entries come from a sample that favours actives as a whole.

Chain of Furin (Homo sapiens) (P09958 108-714 limits assumed): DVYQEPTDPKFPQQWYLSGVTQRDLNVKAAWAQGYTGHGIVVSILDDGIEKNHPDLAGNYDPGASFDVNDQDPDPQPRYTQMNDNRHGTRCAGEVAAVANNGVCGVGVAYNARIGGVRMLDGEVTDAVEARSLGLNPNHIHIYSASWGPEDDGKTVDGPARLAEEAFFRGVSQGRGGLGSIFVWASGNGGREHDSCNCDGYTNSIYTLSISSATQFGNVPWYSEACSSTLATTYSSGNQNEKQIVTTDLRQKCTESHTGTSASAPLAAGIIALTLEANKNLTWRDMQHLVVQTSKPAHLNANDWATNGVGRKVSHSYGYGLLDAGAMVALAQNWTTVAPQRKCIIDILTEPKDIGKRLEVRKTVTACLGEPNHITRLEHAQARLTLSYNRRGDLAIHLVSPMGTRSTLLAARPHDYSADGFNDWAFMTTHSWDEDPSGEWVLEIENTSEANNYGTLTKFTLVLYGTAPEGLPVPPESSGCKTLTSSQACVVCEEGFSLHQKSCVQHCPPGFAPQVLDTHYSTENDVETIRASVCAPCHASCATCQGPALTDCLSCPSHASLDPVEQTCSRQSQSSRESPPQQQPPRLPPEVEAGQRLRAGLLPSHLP

The experiment has as its target Furin (Homo sapiens) (UniProt P09958). Put plainly: human furin inhibitors, primary screen, biochemical, fluorescence intensity (AID 463115). Conditions: purified furin, fluorogenic substrate cleavage, active compounds read high; at 30 µM unless noted.
As for `Cc1cccc(-n2c(SCC(=O)Nc3cccc(S(=O)(=O)NC4=NCCCCC4)c3)nc3ccccc3c2=O)c1C`, the inhibition was -12.8% (inactive).
To `CSc1ccc(C(=O)C2CCCN(C(=O)c3ccc(C)nc3)C2)cc1` (stereo not drawn) belongs -11.4% (inactive).
Consider `Cc1oc(-c2ccccc2Cl)[n+]([O-])c1C`, for which the inhibition is -9.84% [at 20 µM] (inactive).
On to `COc1ccc(CCNC(=O)C(=O)NCc2ccccc2C)cc1OC`, for which the inhibition was -21% (inactive).
For `CC1CCCC(C)N1/N=C/c1ccccc1OC(F)F` (stereo not drawn), the inhibition was -34.3% (inactive).
To `O=C(NC1CCN(Cc2ccccc2)CC1)c1cc(Br)c(Br)[nH]1` belongs -27.8% (inactive).
For `Cc1ccc(-c2cc(C(F)(F)F)n3ncc(C(=O)N4CCCCC4c4cccnc4)c3n2)cc1` (stereo not drawn), the inhibition is -31.6% (inactive).
To `Fc1ccc(COc2cccc(-c3n[nH]c(=S)o3)c2)cc1` belongs -11.9% (inactive); to `O=S(=O)(NCC1CCCO1)c1cnc(Cl)c(Cl)c1` (stereo not drawn), -12.9% (inactive).
`Cc1cc(C)n(-c2nnc(C)n2NC(=O)c2cccc(Cl)c2)n1`: the inhibition was -15.9% [at 20 µM] (inactive).
Turning to `CCc1cc(C(=O)OC)c(NC(=O)CC2Sc3ccc(C(F)(F)F)cc3NC2=O)s1` (stereo not drawn), the inhibition is -18.6% (inactive).
In the case of `Cc1ccc(-n2nc3cc(C)c(NC(=O)c4cccnc4)cc3n2)cc1`, the inhibition is 34.8% [at 20 µM] (active).
Turning to `CCCN(CCC)CC(O)COc1ccccc1C(=O)Nc1ccccc1` (stereo not drawn), the inhibition was -22.6% (inactive).
On to `COC(=O)c1sc(NC(=S)NC(=O)c2ccc(C)cc2)nc1C`, for which the inhibition is -11.8% (inactive).
On to `Cc1cc2nc(-c3ccc(NC(=O)c4cccnc4)cc3)oc2cc1C`, for which the inhibition was -16% (inactive).
On to `O=C(Nc1cccnc1)c1cc2cc(Br)ccc2oc1=O`, for which the inhibition was -18% (inactive).
For `COCCNc1nc2nonc2nc1N1CCCC1c1nccs1` (stereo not drawn), the inhibition was -8.2% (inactive).
To `O=C(O)/C(=C/c1cccnc1)NC(=O)c1ccccc1` belongs -17.1% (inactive); to `O=c1[nH]c(CCl)nc2cc(-c3ccc(Cl)cc3)sc12`, -0.616% [at 20 µM] (inactive).
As to `Cc1nnsc1C(=O)N/N=C/c1cccc(C(F)(F)F)c1`, the inhibition was 0.985% (inactive).
Turning to `Nc1c(NCCc2ccccc2)c2ccccc2oc1=O`, the inhibition was -0.514% (inactive).
Turning to `C#CCO[C@@H]1C[C@H](n2cnc3c(=O)[nH]c(NC(=O)C(C)C)nc32)O[C@@H]1CO`, the inhibition was -9.33% (inactive).
For `O=C(c1cccc([N+](=O)[O-])c1)N1CCN(C(=O)c2ccco2)CC1`, the inhibition is -10.7% (inactive).
Under `CC(C)(C)C(=O)OCc1nc(-c2ccc(O)c(O)c2)cs1` stands -19.6% (inactive).
For `CC(=O)c1sc(NC(=O)c2ccc(C)cc2)nc1C`, the inhibition was 26.4% [at 20 µM] (active).
With `CCc1ccc(NC(=O)CC2C(=O)NCCN2C(=S)Nc2ccccc2)cc1` (stereo not drawn), the inhibition is -22.7% (inactive).
For the compound `CSc1nnc(SCc2nc3sc(C(=O)O)c(C)c3c(=O)[nH]2)s1`, the inhibition is -6.65% (inactive).
To `Cc1ccc(N(C(=O)Cc2cccs2)C2C=CS(=O)(=O)C2)cc1Cl` (stereo not drawn) belongs -2.17% (inactive).
`COc1cccc(OCc2cc(/C=N/NC(=O)c3nc(Cl)c(Cl)c(N)c3Cl)ccc2OC)c1`: the inhibition was -20.2% [at 20 µM] (inactive).
`CN(C)c1ccc(/C=N/NC(=O)C(O)c2ccc(Br)cc2)cc1` (stereo not drawn): the inhibition is -19% (inactive).
Turning to `CC1=C(C)CC(C(=O)NC(C)CCc2ccccc2)C(C(=O)O)C1` (stereo not drawn), the inhibition is -15% (inactive).
`Cc1ccc(/C=C/C(=O)O)cc1S(=O)(=O)N1CCC(Cc2ccccc2)CC1`: the inhibition was -29.9% (inactive).
`Cc1ccc(NC(=S)N(CCN(C)C)Cc2cccs2)cc1C`: the inhibition was -9.92% (inactive).
Under `CCOC(=O)c1nnn2c1nc(N1CCN(c3ccccc3)CC1)c1ccccc12` stands -23.3% (inactive).
Regarding `CC(Sc1nnc(Cc2ccc([N+](=O)[O-])cc2)o1)C(N)=O` (stereo not drawn), the inhibition was -20.4% [at 20 µM] (inactive).
As for `O=C(/C=C/c1ccc(Cl)cc1)Nc1ccc(Br)cn1`, the inhibition is -19.6% (inactive).
On to `O=C(/C=C/c1ccccc1)Nc1nnc(SCC(=O)c2ccc3ccccc3c2)s1`, for which the inhibition was -20.8% (inactive).
To `O=C(/C=C/NNC(=O)c1cccc(Br)c1)c1ccccc1` belongs 0.209% [at 20 µM] (inactive); to `O=C(Nc1ccccc1C(=O)N1CCOCC1)c1ccc(Cl)cc1`, -16.3% (inactive).
For the compound `O=C(Nc1cnn(Cc2ccc(Cl)cc2)c1)C1CCCC1`, the inhibition was -14.4% [at 20 µM] (inactive).
Take `CC1(C)CC(=O)C(CC(=O)N2CCC(Cc3ccccc3)CC2)C(=O)C1`: the inhibition is -13% (inactive).
Under `COc1cc(C)c(S(=O)(=O)N2CCOCC2)c(C)c1C` stands -15.3% (inactive); under `Clc1ccc(-c2nnc(-c3ccccc3)nc2N2CCSCC2)cc1`, -4.61% [at 20 µM] (inactive).
Consider `C=CCn1c(C(C)NC(=O)CC)nc2ccccc21` (stereo not drawn), for which the inhibition is -10.5% [at 20 µM] (inactive).
Under `CCOc1ncccc1C(=O)OCC(=O)NC1CC1` stands -17.7% (inactive).
On to `Cc1nc(CNS(=O)(=O)c2cc([N+](=O)[O-])ccc2C)cs1`, for which the inhibition was 10.1% (inactive).
In the case of `COc1ccccc1N1CCN(/N=C\C(Br)=C\c2ccccc2)CC1`, the inhibition was -19% (inactive).
For `CC(=O)C1=C(C)NC(=O)NC1c1cc(Br)ccc1OCC#N` (stereo not drawn), the inhibition was -17.2% [at 20 µM] (inactive).
For the compound `C=CCOc1ccc(/C=N/NC(=O)C(C)Sc2ccccn2)cc1OCC` (stereo not drawn), the inhibition was -21.6% (inactive).
For `Cn1c(=O)n(C)c2cc(NS(=O)(=O)c3ccc(F)cc3)ccc21`, the inhibition was -20.7% (inactive).
In the case of `CC(C)Oc1ccccc1C(=O)NC(CO)C(=O)O` (stereo not drawn), the inhibition was -21.8% (inactive).
Take `Cc1ccc2nc(COc3ccc(N(C)S(=O)(=O)c4ccccc4)cc3)cc(=O)n2c1`: the inhibition was -21.2% (inactive).
For `CCC(=O)N(Cc1cc2ccccc2[nH]c1=O)c1ccc(OC)cc1`, the inhibition is -11.6% (inactive).
For the compound `CC(=O)c1sc(NC(=O)c2cccc3ccccc23)nc1C`, the inhibition was -10.7% [at 20 µM] (inactive).
In the case of `OCCC1CN(Cc2cccn2-c2nccs2)CCN1CCc1ccccc1` (stereo not drawn), the inhibition was -12.8% (inactive).
Turning to `O=C1C=C(c2ccc(Cl)cc2)C(=O)N1Nc1ccccc1`, the inhibition is -9.42% [at 20 µM] (inactive).
In the case of `COC(=O)C1=C(N)Oc2c(oc(CO)cc2=O)C1c1c(F)cccc1Cl` (stereo not drawn), the inhibition was -27.8% (inactive).
Turning to `Cc1ccc(N(Cc2cc3ccccc3[nH]c2=O)C(=O)c2cccs2)cc1`, the inhibition was -16% (inactive).
To `CCCNS(=O)(=O)c1ccc(CCC(=O)N2CCCC2)cc1` belongs -15.5% (inactive).
To `Cc1nc2ccccn2c1C(=O)NN=C1CCN(C)CC1` belongs -16.6% (inactive); to `CCOc1ccc(N2C(=O)/C(=C/c3ccc(C)o3)N(C)C2=S)cc1`, 3.15% (inactive).
Consider `COc1ccc(NC(=O)C(NC(C)=O)C(=O)NCc2ccccc2Cl)cc1` (stereo not drawn), for which the inhibition is -24.7% [at 20 µM] (inactive).
With `O=C(Nc1ccccc1-c1nnn(CC(=O)N2CCCc3ccccc32)n1)c1cccc(Cl)c1`, the inhibition is -12.2% [at 20 µM] (inactive).
On to `Cc1nc2sc(C(c3ccco3)N3CCC4(CC3)OCCO4)c(O)n2n1` (stereo not drawn), for which the inhibition was -16.3% [at 20 µM] (inactive).
As to `O=C(NCc1cccnc1)Nc1cccc(NC(=O)NCc2cccnc2)c1F`, the inhibition was -13.7% (inactive).
As to `CCOc1ccc(Oc2nc(C)cc(OC)n2)nn1`, the inhibition was -13.8% (inactive).
Consider `C=Cn1c(C(=O)O)ccc1-c1ccc(OC)cc1`, for which the inhibition was -9.46% (inactive).
As to `NC(N)=Nc1nc2ccc(Br)cc2c(=O)[nH]1`, the inhibition is -13.8% (inactive).
For `CCn1c(-c2cccnc2Cl)nc2cc(C)c(C)cc21`, the inhibition was -16.4% (inactive).
Take `C/C(=N\Nc1nc2ccccc2[nH]1)c1cccs1`: the inhibition is -12.4% (inactive).
Take `O=C(O)C1C2CC2CN1C(=O)c1ccc(Cl)cc1Cl` (stereo not drawn): the inhibition is -14.1% (inactive).
With `CC(=O)NC(C)c1nc2ccccc2n1Cc1ccccc1F` (stereo not drawn), the inhibition is 29.1% [at 20 µM] (active).
Consider `C[n+]1ccc(/C=C/c2c[nH]c3ccccc23)cc1`, for which the inhibition is 3.06% (inactive).
Turning to `CN(C)/N=C/c1cn(-c2ccccc2)nc1-c1cccnc1`, the inhibition is 1.34% (inactive).
Turning to `CCOC(=O)CCCNC(=O)COC(=O)c1cc(Br)c(Br)s1`, the inhibition is -22.9% (inactive).
Under `C=CCOC(=O)C1=C(C)NC(C)=C(C(=O)OCC=C)C1c1cccs1` stands -8.1% [at 20 µM] (inactive); under `O=S(=O)(c1ccc(F)cc1)N1CCN(Cc2ccccc2C(F)(F)F)CC1`, -12.9% (inactive); under `CC(C)(C)NC(=O)c1cccc(NC(=O)Cc2ccc(Br)cc2)c1`, -14.8% (inactive).
Regarding `CC(CC(=O)O)CC(=O)NNC(=O)c1cccc(Br)c1` (stereo not drawn), the inhibition is 4.22% (inactive).
For `CC1=C[C@H]2Cc3cc(C)cc(C)c3S(=O)(=O)[C@@H]2C=C1`, the inhibition is -14.9% (inactive).
For `COCCN1C(=O)N[C@@H](CCc2ccccc2)[C@H](C(C)=O)[C@H]1C`, the inhibition is -15.4% (inactive).
Consider `O=C(Nc1cccc(Cl)c1)c1cc([N+](=O)[O-])ccc1N1CCN(CCO)CC1`, for which the inhibition was -21.2% (inactive).
On to `Cc1c(Br)cc(C(=O)N2CCCCCC2)c(C)c1C`, for which the inhibition was -19.1% [at 20 µM] (inactive).
In the case of `CCN(CC)c1ccc(NC(=O)C2CCC(CNc3c(N4CCCC4)c(=O)c3=O)CC2)c(C)c1` (stereo not drawn), the inhibition is -28.8% (inactive).
For the compound `CN(C)c1ccnc2sc3c(=O)n(-c4ccc(Cl)cc4)cnc3c12`, the inhibition is -7.85% [at 20 µM] (inactive).
To `Cn1c(CCCOc2ccc(Cl)cc2Cl)n[nH]c1=S` belongs -27% (inactive); to `O=C1N=C(N2CCc3ccccc3C2)S/C1=C\c1ccc(O)cc1`, -5.76% (inactive); to `O=C(C1=C[C@H](c2coc3ccccc3c2=O)C[C@H](OCc2ccc(CO)cc2)O1)N1CCN(Cc2ccccc2)CC1`, -22.1% (inactive).
